# KB-V1 cytotox: kills drug-selected multidrug resistant KB-V1 cells | KB-V1 MDR cells viability, CellTiter-Glo, 72 h | Potency, µM (series often up to 46.1 µM), hits mostly cytotoxic | 400,000 compounds, 3.4% hits | AID 1347076; also: % is scaled to controls: 0 for no effect and ±100 for the full control effect; nearly all actives have a fitted effect of over 60% in size
#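 KB-V1 cells (P-gp-expressing MDR subline of KB-3-1) in phenol-red-free DMEM with 10% FBS were exposed to library compounds over a concentration series for 72 h at 37 degrees C. Viability read by CellTiter-Glo luminescence; concentration-effect curves fitted after normalization.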
# ELG1 repair inh: inhibitors of ELG1-dependent DNA repair in HEK293T cells; HEK293T ELG1-luciferase reporter, luminescence, 16 h; DNA damage induced by 5-fluorouridine; Potency, µM (top dose mostly 46.1 µM), for the others: top-dose activity change, negative = inhibition, most hits filed as inhibitors; 330,000 compounds, 2.3% hits; AID 504467; also: % is scaled to controls: 0 for no effect and ±100 for the full control effect; nearly all actives have a fitted effect of over 55% in size
#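 HEK293T cells expressing luciferase-tagged ELG1 (2,000/well) received 5-Fluorouridine plus compound or DMSO for 16 hr at 37 °C. Luciferase was read by ONE-Glo luminescence after 30 min at room temperature.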
# SW480 rereplic: induces DNA re-replication in SW480 colon adenocarcinoma cells; SW480 DNA re-replication, Hoechst DNA content imaging, 48 h; Potency, µM (titrated, usually from 46.1 µM), for the others: at the top dose re-replication activation, hits mostly activators; 340,000 compounds, 1.8% hits; also: % of control where 0% means no effect; nearly all actives have a fitted effect of over 55% in size
#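 Quantitative HTS format with DMSO vehicle controls; 48 hr drug incubation at 37 C, then 40 min Hoechst staining and scanning imager measurement at 405 nm excitation.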
# MCF10A rereplic: inducers of DNA re-replication in MCF 10A breast cells | Potency, µM (titrated, usually from 46.1 µM), inactives show top-dose activity, positive = re-replication, usual class: activators | MCF 10A DNA re-replication, Hoechst nuclear intensity, 48 h | 350,000 compounds, 2.9% hits | AID 624296; also: % of control where 0% means no effect; nearly all actives have a fitted effect of over 50% in size
# KB-3-1 cytotox: kills parental KB-3-1 adenocarcinoma cells; Potency, µM (doses to about 46.1 µM), hits mostly cytotoxic; 400,000 compounds, 1.4% hits; KB-3-1 viability, CellTiter-Glo ATP luminescence, 72 h; also: % is scaled to controls: 0 for no effect and ±100 for the full control effect; nearly all actives have a fitted effect of over 60% in size
#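 KB-3-1 parental drug-naive adenocarcinoma cells in DMEM/10% FBS, incubated 72 h at 37 C with pin-transferred compounds across a concentration series. Viability by CellTiter-Glo luminescence; concentration-response curves fitted after normalization.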
# Numbers without * were called inactive; i = inactive; ? = inconclusive; · = no result given; [ ] = remark or other dose. Only some compounds are listed: those with a hit (about 8.1% of all), similar ones and a draw of the others. Calls follow the shape of the dose curve; as a rule, active = well fitted curve in the direction sought with a large enough effect; inconclusive = small, poorly fitted or top-dose-only effect, or another doubt; inactive = no such curve, though single readings can be large; an effect the other way counts as inactive or inconclusive. Potency is read from the fitted curve at half-maximal effect.
SMILES,KB-V1 cytotox,ELG1 repair inh,SW480 rereplic,MCF10A rereplic,KB-3-1 cytotox
COc1cc(COCC(O)CN2C(C)CCCC2C)cc(OC)c1OC (stereo unspecified),i,5%,31%,?,i
C=CCNC(=O)c1ccccc1NC(=O)c1ccc(Cl)c(S(=O)(=O)Nc2cc(C)ccc2C)c1,21µM*,?,-3%,-2%,i
C=CCNC(=O)COc1cc(C)cc(C)c1C,i,-2%,-1%,0%,i
Cc1ccc(NC(=O)CS(=O)CC(=O)NC2CCN(Cc3ccccc3)CC2)c(C)c1 (stereo unspecified),i,0%,-7%,0%,i
COc1cc(/C=C/C(=O)c2ccc3c(c2)OCCO3)cc(Br)c1OCC(=O)N(C)C,2.3µM*,?,4.6µM*,?,5.2µM*
COCc1c(C(=O)N2CCN(Cc3nc4ccccc4s3)CC2)oc2ccccc12,23µM*,2%,2%,15%,i
COc1cc(/C=N/Nc2nc3ccccc3[nH]2)cc(Br)c1OCC(=O)N(C)C,i,?,-9%,1%,i
COC(=O)C(NC(=O)CN1C(=O)c2ccccc2C1=O)c1ccc(O)c(OC)c1 (stereo unspecified),i,4%,-27%,16%,i
COc1ccc(C(=O)C2CCCN(C(=O)COc3ccc(C(C)=O)cc3)C2)cc1F (stereo unspecified),?,15µM*,-1%,4%,i
O=C(CSc1ccc(S(=O)(=O)N2CCCC2)cn1)Nc1ccc([N+](=O)[O-])cc1C(F)(F)F,5.2µM*,·,4%,18%,?
COc1ccccc1C1c2[nH]c3ccccc3c2C[C@H]2C(=O)N(C3CCN(Cc4ccccc4)CC3)CC(=O)N12 (stereo partly specified),i,23µM*,?,23%,?
COc1ccc(OC)c(C2CC(c3ccc(NS(C)(=O)=O)cc3)=NN2C(=O)c2ccccc2)c1 (stereo unspecified),i,-10%,-3%,0%,i
O=C(c1cc(COc2ccc(F)c(F)c2)on1)N1CCN(C/C=C/c2ccccc2)CC1,i,-12%,-8%,?,i
Cc1cc(C)cc(OCC(=O)Nc2ccc(CN3CCCCC3)cc2)c1,i,1%,1%,?,i
Cc1nc(-n2[nH]c3c(c2=O)CCCC3)[nH]c(=O)c1Cc1ccccc1,2.6µM*,?,9.2µM*,21µM*,?
O=C1/C(=C/c2ccccc2)CCc2ccc(Cl)nc21,21µM*,·,?,?,i
COc1ccc(CC(=O)NCCc2csc(-c3ccc(Cl)cc3)n2)cc1,0.92µM*,·,·,·,i
COc1ccc(CN(C)C(C)C(=O)Nc2ccc(S(=O)(=O)N3CCCCC3)cc2)c(OC)c1 (stereo unspecified),i,?,?,18µM*,i
Cc1ccc(CN=C2Nc3ccccc3CS2)cc1,13µM*,?,0%,?,?
COc1ccc(Cl)cc1NS(=O)(=O)c1cc(-c2cc(C)no2)ccc1C,3.7µM*,·,·,·,13µM*
Nc1c(C(=O)Nc2nc3ccccc3s2)sc2nc(-c3cccs3)ccc12,i,?,?,4.1µM*,8.2µM*
CCC12CN(C(=O)c3ccc(C)cc3)CC(CC)(CN(C(=O)c3ccc(C)cc3)C1)C2=O,5.2µM*,-29%,?,2%,i
COc1ccc(-c2cc(C(=O)Nc3c(C)nn(Cc4ccc(Cl)cc4)c3C)no2)cc1,?,?,?,16µM*,i
O=C(CSc1nnc(SCc2ccccc2)s1)N/N=C/c1c[nH]c2ccccc12,i,?,-10%,?,i
Cc1cc(C(=O)CN2C(=O)C(=O)N(CCC3=CCCCC3)C2=O)c(C)n1C,23µM*,?,1%,17%,i
SMILES,KB-V1 cytotox,ELG1 repair inh,SW480 rereplic,MCF10A rereplic,KB-3-1 cytotox
COC(=O)c1ccccc1NC(=O)CSc1nnnn1-c1ccc(C)cc1C,i,?,?,13µM*,i
CCc1nnc2sc(-c3ccc(NC(=O)c4ccco4)cc3)nn12,i,5%,-11%,2%,i
CC1CN(C(=S)SCC(=O)c2ccc(Cl)cc2)CC(C)O1 (stereo unspecified),i,7%,-7%,-8%,i
Cn1cc(-c2ccc(C(=O)Nc3cccc(Oc4ccccc4)c3)c3occc23)cn1,i,·,·,·,i
Cc1noc(C)c1COC(=O)c1ccc(F)c(S(=O)(=O)N2CCCCC2)c1,?,?,-58%,12%,i
Cc1ccccc1OCCNc1cc(N2CC(C)NC(C)C2)ccc1[N+](=O)[O-] (stereo unspecified),21µM*,-19%,4%,-4%,?

# Source: PubChem BioAssay
